Rows were chosen to be rich in hits. Some 3.5% of all compounds tested hit in one or more screens of this group.
Bead autofluor – flagged as autofluorescent in microsphere protease counterscreen. 3.1% of 360,000 active. fluorescence intensity (no concentration beside the values). compound autofluorescence counterscreen, microsphere flow cytometry; stronger effect = higher value. AID 624483; in the data active = fluorescence intensity above about 16000; inconclusive = no clear call, values can overlap the other calls
BoNT A protease – BoNT A light chain protease inhibition; multiplex microsphere protease substrate cleavage, flow cytometry; inhibition, % at 10 µM; 0.17% of 360,000 active; note: plate controls were buffer without enzyme for full effect and enzyme alone for no effect
Anthrax LF prot – blocks Bacillus anthracis lethal factor protease; 0.12% of 360,000 active; inhibition, % at 10 µM; P15917; multiplex microsphere protease cleavage assay, LF; AID 588501; note: plate controls were buffer without enzyme for full effect and enzyme alone for no effect
BJeLR lethal – kills HRASV12-expressing BJeLR cells | BJeLR (HRASV12) viability, CellTiter-Glo ATP luminescence, 48 h | inhibition, % (concentration not given with the values) | 0.17% of 300,000 active; in the data active = inhibition above about 50%; inconclusive = no clear call, values can overlap the other calls
BoNT F protease – blocks Botulinum neurotoxin F light chain protease. Multiplex microsphere protease cleavage assay, flow cytometry. inhibition, % at 10 µM. 0.22% of 360,000 active. AID 588497; in the data active = inhibition above about 35%, passing the limit was not always enough; inconclusive = no clear call, values can overlap the other calls; note: plate controls were buffer without enzyme for full effect and enzyme alone for no effect
* = called active by the depositor; ? = inconclusive; . = no result given. Cut-off read from the data, not from the text of the source, unless noted: active = inhibition above about 30%; inconclusive = no clear call, values can overlap the other calls; inactive = below that.

SMILES	Bead autofluor	BoNT A protease	Anthrax LF prot	BJeLR lethal	BoNT F protease
COc1ccc(CN2C(=O)CCC2(C)C(=O)NCc2cccnc2)c(OC)c1 (stereo not drawn)	22905*	?	0.8	-7.8	-1.9
Cc1ccc(-n2nc3c([n+]2[O-])CCc2c-3no[n+]2[O-])cc1	21683*	-2.4	0.6	6.1	-2.0
Cc1cc(C)c(C#N)c(Oc2ccccc2)n1	4784	0.1	-0.5	3.1	-2.4
CCC(C)c1ccc(O)c(N)c1 (stereo not drawn)	16286*	0.1	-3.4	-1.4	-3.3
O=S(=O)(Cc1ccccc1)N1CCCC(c2nc(-c3ccc(F)cc3)no2)C1 (stereo not drawn)	21682*	1.2	-3.5	-16.3	3.3
COc1ccc(S(=O)(=O)N(C)CC(=O)N2CCC(C(N)=O)CC2)cc1Cl	21013*	?	-0.4	3.1	-4.8
CC1=C(C(=O)N2CCCCCC2)CC(CC(=O)NC2CCCC2)C(=O)N1Cc1ccc(C(C)(C)C)cc1 (stereo not drawn)	6351	-0.8	-0.9	.	-6.7
N#CC1=C(Nc2ccc(Br)cc2)CCC1	16939*	-2.1	-4.7	-7.0	-10.5
CC1CCN(CC(=O)N2CCN(c3ccccc3)CC2)CC1	3399	1.1	-8.5	0.4	21.1
COc1ccc(CCN(C)C(=O)CSc2nccn2C)cc1OC	19523*	?	-0.6	.	1.9
CC(=O)c1cccc(NC(=O)c2cc(C(C)C)on2)c1	5513	-0.3	-6.1	-0.2	-2.7
O=C(COC(=O)COc1ccc(Cl)cc1Br)NCc1cccs1	4465	-0.6	1.6	-5.8	6.1
O=C(O)c1cc(-c2ccccn2)n[nH]1	22786*	0.7	1.3	1.3	0.6
CCOC(=O)c1cnc(-n2cc(C)cn2)nc1Nc1ccccc1OCC	23982*	-1.7	-1.0	8.2	-2.8
CCOC(=O)C(C)Sc1ncnc2nc[nH]c12 (stereo not drawn)	24038*	?	-2.9	8.2	-2.7
CCOc1ccc(S(=O)(=O)N2CN3CCN(C3)C2)cc1	3743	-1.7	7.8	-6.8	-14.2
CCC(CO)Oc1cc(NC(=O)c2cccc(OC)c2)c2ncn(C(C)C)c2c1 (stereo not drawn)	3777	0.1	-11.4	.	-0.5
CCCc1c(-c2cccc(Br)c2)ncn1Cc1ccccc1OC	4489	-1.3	-5.0	.	-0.1
COc1ccc2[nH]cc(CCNC(=O)/C=C/[C@H]3O[C@@H](n4cc(C)c(=O)[nH]c4=O)C[C@@H]3O)c2c1	5204	-0.3	3.6	.	-4.1
Cc1cc2nc3ccc(=[N+](C)C)cc-3sc2cc1N	3584	61.4*	20.0	57.0*	-9.6
CCOc1ccc(C2=Nn3c(nnc3-c3cccnc3)SC2)cc1	20067*	?	-0.6	-7.0	-2.7
CCOC(=O)Cc1csc(NC(=O)CSc2nnc(-c3ccc(OC)cc3)n2C)n1	20591*	?	0.4	7.0	-3.9
Cn1c(SCC(=O)N2CCc3ccccc3C2)nnc1-c1ccncc1	9365	0.6	1.5	10.5	3.2
CC1(C)Oc2cc3oc(-c4cc(O)cc(O)c4)cc3cc2CC1O (stereo not drawn)	5010	-0.1	-3.2	-12.9	1.6
Cc1ccc(Nc2nc(N)nc(CN3CCN(c4ccccc4)CC3)n2)cc1Cl	21461*	?	-6.1	2.3	-0.4
SMILES	Bead autofluor	BoNT A protease	Anthrax LF prot	BJeLR lethal	BoNT F protease
COc1ccc(-n2c(SCC(=O)Nc3ccc(C(=O)O)cc3)nnc2-c2cccs2)cc1	4464	0.1	3.5	-1.6	4.6
CCCN1CCc2c(sc3nc(SCC)n(-c4ccc(OC)cc4)c(=O)c23)C1	4205	40.3*	28.9	18.3	11.3
Cc1c(C(=O)NCc2ccc(C(C)C)cc2)sc(=O)n1Cc1ccc(S(=O)(=O)N(C)C)cc1	5202	-0.9	-10.2	.	-21.4
COc1cc(C(=O)OCC(=O)NC2CCCCC2)cc(OC)c1OC	3652	0.0	-7.3	.	-8.4
Cc1ccccc1-c1nc(CS(=O)(=O)CC(=O)N2CCc3ccccc32)c(C)o1	5607	-0.9	-1.5	-1.2	-5.2
O=C(c1cc2nc(-c3ccccc3)cc(C(F)(F)F)n2n1)N1CCOCC1	21930*	1.9	-4.5	-3.2	1.3
O=C(Cn1nnc(-c2ccc([N+](=O)[O-])cc2)n1)NNC(=O)c1ccccc1	5077	1.7	-2.9	3.3	5.1
CCOc1ccc(-c2nnc(SCC(=O)Nc3ccc4c(c3)c3ccccc3n4CC)n2N)cc1	16867*	-0.8	0.0	-6.9	-2.0
Cc1ccc(S(=O)(=O)N2CCC(C(=O)N[C@H](C(=O)NCC3CCCO3)C(C)C)CC2)cc1 (stereo partly drawn)	20985*	-0.7	-1.9	-1.3	-1.0
Nc1ccn([C@@H]2O[C@H](CNCc3cnc(N4CCOCC4)s3)[C@@H](O)[C@H]2O)c(=O)n1	3831	-0.3	-4.1	.	-3.3
COC(=O)c1cc(=O)nc(NNC(C)=O)s1	4305	-0.4	-4.7	.	-3.4
CCOc1ccccc1CNC(=O)C1CCCN(c2nnc(C)c3c(C)n(-c4ccccc4)nc23)C1 (stereo not drawn)	19018*	-7.8	2.1	-9.1	13.5
O=C1C(=O)c2ccccc2-c2ccccc21	5605	0.8	-5.4	99.6*	-2.7
CCN(CC)C(=O)C1CCN(c2ncnc3c2cnn3-c2ccc(C)cc2C)CC1	3693	-0.2	0.0	10.0	7.1
O=S(=O)(c1cccs1)N1CCN(c2ccccn2)CC1	22816*	0.5	-2.8	0.9	-1.4
CN(C)C(=O)Nc1ccccc1	3542	-2.8	2.1	2.5	?
CCCC(=O)Nc1nnc(Cc2ccccc2)s1	24700*	-1.6	-2.6	.	-0.9
CCNC(=O)COc1cccc2ccccc12	21317*	-1.2	-0.8	2.2	-0.3
CC(NS(=O)(=O)c1ccc(CCC(=O)NCc2cccnc2)cc1)c1ccccc1 (stereo not drawn)	20378*	-0.5	-0.5	-2.0	-1.4
OCCN1CCN(Cc2cccc(Oc3ccc(Cl)cc3)c2)CC1	20285*	1.1	-1.1	-3.2	1.3
Cc1cccc(OC(=O)C2C(c3ccccc3)C(C(=O)O)C2c2ccccc2)c1 (stereo not drawn)	15795	2.8	-0.8	-1.5	5.6
O=c1cc(Cn2ccnc2)c2cc3c(cc2o1)CCC3	5547	0.0	7.4	-11.7	-7.1
O=C(CSc1nc2ccccc2n1CC(=O)N1CCCC1)Nc1nccs1	23314*	-1.1	-0.9	-11.2	-1.5
CCC(=NCc1ccccc1)c1c(C(F)(F)F)[nH]n(-c2nc3ccccc3s2)c1=O	16663*	-1.7	-3.7	-3.4	-2.2
CN1C(=O)CC(N2CCC(C(N)=O)(N3CCCCC3)CC2)C1=O (stereo not drawn)	10991	-2.6	2.5	-2.1	-11.6
O=C(O)c1ccc(NS(=O)(=O)c2ccc(NC(=O)c3ccccc3Cl)cc2)cc1	3422	0.4	-2.6	6.3	-5.8
